KCNQ2 pot: enhances the rat KCNQ2 potassium channel. CHO-K1 KCNQ2, FluxOR thallium flux fluorescence; active compounds read high. B-score at 10 µM. hit rate 0.54% among 310,000;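 active = fluorescence ratio B-score at least 3 SD of library B-scores, with initial fluorescence B-score within 3 of them, cut at about 5.3 in these data; same plate scores as AID 2156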;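 also: B-score of peak minus minimum over baseline fluorescence ratio after K+ and Tl+ stimulus; positive B-score means potentiation of KCNQ2 with more thallium influx and brighter signal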
KCNQ2 block: blocks the rat KCNQ2 potassium channel; O88943; CHO-K1 KCNQ2, FluxOR thallium flux, 20 min; active compounds read low; B-score at 10 µM; hit rate 1.1% among 310,000;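 active = fluorescence ratio B-score at most minus 3 library SDs, with starting brightness B-score within 2 library SDs, cut at about -5.5 in these data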
Kir21 confirm: confirmation of mouse Kir2.1 potassium channel inhibitors. shares compounds with KCNQ2 pot. Kir2.1-expressing cells, FluxOR thallium flux fluorescence; active compounds read low. Tl flux remaining, % of negative control (active compounds read low), % at 10 µM. hit rate 41% among 2,300. AID 2032;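 active = Primary-screen hit whose thallium flux fell at least 3 control SD below untreated wells in both duplicates, with normal baseline fluorescence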
HEK293 Tl flux: alters thallium flux in parental HEK293 cells, Kir2.1 counter-screen; shares compounds with KCNQ2 pot; FluxOR thallium flux fluorescence; 0% = unstimulated blank wells; FluxOR signal as % of negative control (100 = no effect), % at 10 µM; hit rate 19% among 2,300; AID 2105;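 active = dye signal at least 3 control SD above or below untreated wells in both duplicates, raw fluorescence within 3, either direction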;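 also: percent is based on the flux ratio of peak minus minimum fluorescence over baseline F0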
CHO-K1 Tl ctr: counter-screen for KCNQ2 potentiators: effect in parental CHO-K1 cells; shares compounds with KCNQ2 pot; FluxOR thallium flux fluorescence; zero = vehicle mean+3SD, 100% = vehicle-minus-blank window; activity increase over 3SD of controls, % at 10 µM; hit rate 43% among 1,200;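 active = signal rise of at least 3 SD above the untreated control mean, in both duplicate wells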;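 also: counter screen of KCNQ2 potentiator hits so any rise reflects channel-independent effects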
KCNQ1 pot spec: tests whether KCNQ2 potentiators also act on human KCNQ1; shares compounds with KCNQ2 pot; CHO KCNQ1 stable, FluxOR thallium flux fluorescence; beyond 3SD, as % of vehicle-control signal; activation over 3SD threshold, % at 10 µM; hit rate 28% among 1,200; AID 2283;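 active = fluorescence ratio rise of at least 3 SD of vehicle wells above their mean, in both replicate wells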
KCNQ2 pot conf: confirmation of rat KCNQ2 potassium channel potentiators; CHO-KCNQ2 cells, FluxOR thallium flux fluorescence; hit rate 68% among 1,200; AID 2287; shares compounds with KCNQ2 pot; potentiation, less the hit threshold, % at 10 µM;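 active = fluorescence ratio rising 3 SD or more over the vehicle control mean in both replicates, plus primary screen hit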;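 also: peak minus minimum thallium fluorescence divided by baseline after K/Tl stimulus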
Kir21 spec: selectivity of KCNQ2 potentiators: effect on mouse Kir2.1 | shares compounds with KCNQ2 pot | HEK293 Kir2.1, FluxOR thallium flux fluorescence | activity over 3SD threshold, % at 10 µM | hit rate 2% among 1,200 | AID 2345;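 active = fluorescence ratio rise of at least 3 SD above the vehicle-control mean, seen in both replicates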
KCNQ2 W236L pot: potentiates the retigabine-insensitive rat KCNQ2 W236L mutant channel | AID 2558 | shares compounds with KCNQ2 pot | current increase over 3SD of negative controls (%), active compounds read high, % at 25 µM | CHO KCNQ2-W236L, automated patch clamp current | hit rate 10% among 940;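 active = current increase at least 3 SD of the untreated controls above them in both duplicate recordings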
Target sequence (O88943 whole entry W236L, looked up): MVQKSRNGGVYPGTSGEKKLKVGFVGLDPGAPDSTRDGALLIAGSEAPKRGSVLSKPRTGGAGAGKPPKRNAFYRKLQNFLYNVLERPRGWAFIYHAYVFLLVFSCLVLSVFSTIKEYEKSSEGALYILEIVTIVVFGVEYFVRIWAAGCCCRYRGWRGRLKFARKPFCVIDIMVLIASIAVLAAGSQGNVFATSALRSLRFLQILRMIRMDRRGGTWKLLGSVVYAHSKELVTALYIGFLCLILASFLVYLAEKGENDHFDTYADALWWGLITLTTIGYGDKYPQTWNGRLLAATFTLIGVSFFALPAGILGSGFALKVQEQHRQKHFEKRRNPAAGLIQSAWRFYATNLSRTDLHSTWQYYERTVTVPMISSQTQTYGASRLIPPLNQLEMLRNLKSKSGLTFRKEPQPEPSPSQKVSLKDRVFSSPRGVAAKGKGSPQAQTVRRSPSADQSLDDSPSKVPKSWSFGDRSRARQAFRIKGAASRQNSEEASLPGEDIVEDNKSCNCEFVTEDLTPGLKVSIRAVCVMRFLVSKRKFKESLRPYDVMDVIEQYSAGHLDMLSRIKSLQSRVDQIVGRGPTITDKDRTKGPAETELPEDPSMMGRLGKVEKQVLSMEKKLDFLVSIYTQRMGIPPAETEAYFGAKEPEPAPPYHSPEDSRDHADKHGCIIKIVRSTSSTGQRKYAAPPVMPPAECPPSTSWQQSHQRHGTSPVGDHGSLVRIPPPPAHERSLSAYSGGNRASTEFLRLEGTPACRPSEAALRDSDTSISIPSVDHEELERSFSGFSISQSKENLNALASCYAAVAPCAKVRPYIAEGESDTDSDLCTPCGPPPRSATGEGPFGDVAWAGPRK
Of the large screens only hits and unclear results are named; the others gave an inactive call (follow-up assays come after a bar, where shown). Rows were chosen to be rich in hits. Some 1.6% of all compounds tested hit in one or more screens of this group.

COc1cccc(NC(=O)CN2CCC(C)CC2)c1	none
CC1CCN(c2c(NCC3CCC(C(=O)N4CCCCC4)CC3)c(=O)c2=O)CC1 (configuration not stated)	none (no result: KCNQ2 pot)
Cc1c(C)n(C)c2ccc(C(=O)N3CCN(c4ccccc4)CC3)cc12	none (no result: KCNQ2 pot)
Cc1cc(/C=C2\C(=N)N3N=C(S(C)(=O)=O)SC3=NC2=O)c(C)n1Cc1ccccc1	none
Oc1c(Br)cc(/C=N/Nc2ccc(Cl)nn2)cc1Br	none
Cc1oc2c(cc(NS(=O)(=O)c3ccc(F)cc3)c3ccccc32)c1C(=O)O	none (no result: KCNQ2 pot)
CN1CCN(CC(O)(c2ccc(Cl)cc2)c2ccc(Cl)cc2)CC1	none (no result: KCNQ2 pot) | Kir21 confirm 50% | HEK293 Tl flux inactive
CC(C)(C)c1cc(Cl)ccc1OCCOCCN1CCCC1	none (no result: KCNQ2 pot) | Kir21 confirm 39% | HEK293 Tl flux inactive
O=S(=O)(NCc1ccc2c(c1)OCO2)c1cccc2cccnc12	KCNQ2 pot 13 | CHO-K1 Tl ctr 5.4 | KCNQ1 pot spec inactive | KCNQ2 pot conf inactive | Kir21 spec inactive
CC(=O)c1cccc(CN2CCC(n3nccc3NC(=O)CCOc3ccccc3)CC2)c1	none
CCCCCCCCCCCCCCCC[N+](C)(C)CC	none (no result: KCNQ2 pot) | Kir21 confirm 52.5% | HEK293 Tl flux inactive
Cc1cc(O)cc(C)c1NS(=O)(=O)c1ccc2ccccc2c1	none | Kir21 confirm 56% | HEK293 Tl flux inactive
Cn1c(C(=O)NCCc2c[nH]c3ccccc23)cc2sccc21	none (no result: KCNQ2 pot)
CCN(CC1COc2ccccc2O1)C(=S)NC1CC2CCC1C2 (configuration not stated)	KCNQ2 pot 12 | Kir21 confirm inactive | HEK293 Tl flux 64% | CHO-K1 Tl ctr 37 | KCNQ1 pot spec inactive | KCNQ2 pot conf inactive | Kir21 spec inactive | KCNQ2 W236L pot inactive
Cc1ccc(-c2nnc(NC(=O)c3ccco3)o2)c(C)c1	none (no result: KCNQ2 pot)
COc1ccc(CCNCC(O)COc2cccc(Br)c2)cc1 (configuration not stated)	none | Kir21 confirm 25.0% | HEK293 Tl flux inactive
CCONc1ncnc2nonc12	none
OC(COC(c1ccc(Cl)cc1)c1ccc(Cl)cc1)CN1CCc2ccccc2C1 (configuration not stated)	none (no result: KCNQ2 pot)
COc1ccc(CNC(=O)CN2C(=O)C(c3ccccc3)Oc3cccnc32)cc1 (configuration not stated)	none
Cc1ccc(S(=O)(=O)CCC(=O)c2ccc(F)cc2)cc1	none (no result: KCNQ2 pot)
Cc1cc(C)c(NC(=O)C2CSCCS2)c(C)c1 (configuration not stated)	KCNQ2 pot 6.5 | Kir21 confirm inactive | HEK293 Tl flux inactive | CHO-K1 Tl ctr 23 | KCNQ1 pot spec 15 | KCNQ2 pot conf inactive | Kir21 spec inactive | KCNQ2 W236L pot inactive
Nc1c2c(nc3ccccc13)N(C1CCCCC1)CC2	none
Cc1ccccc1OCc1nnc(SCC(=O)O)n1-c1ccccc1	none
CNc1ccc(Br)cc(C(=O)/C=C/c2cc(OC)ccc2OC)c1=O	none (no result: KCNQ2 pot)
CCCCCCCCC/C(=N\O)c1ccccn1	KCNQ2 pot 24 | Kir21 confirm inactive | HEK293 Tl flux 66% | CHO-K1 Tl ctr inactive | KCNQ1 pot spec inactive | KCNQ2 pot conf 20 | Kir21 spec inactive | KCNQ2 W236L pot inactive
Cc1cc(C)c(S(=O)(=O)NCCc2ccccc2)c(C)c1	none (no result: KCNQ2 pot) | Kir21 confirm 50% | HEK293 Tl flux inactive
CC(=O)Nc1ccc(C(=O)NN2C(=O)c3ccccc3C2=O)cc1	none
COc1ccccc1NC(=O)CSc1nc2ccccc2c(=O)n1C	none (no result: KCNQ2 pot)
Cc1cccc(-c2nc(CSCC(=O)N3CCN(Cc4ccc5c(c4)OCO5)CC3)c(C)o2)c1	none (no result: KCNQ2 pot)
CC[C@@H](C)[C@H](NC(=O)OC(C)(C)C)c1nnc(S(=O)(=O)Cc2cc(C)ccc2C)o1	none (no result: KCNQ2 pot) | Kir21 confirm inactive | HEK293 Tl flux inactive
C=CCn1c(NCc2cc(Cl)ccc2O)nc2ccccc21	none (no result: KCNQ2 pot)
CN1C(=O)/C(=N\OC(=O)c2cccc3ccccc23)c2ccccc21	KCNQ2 pot 5.4 | Kir21 confirm inactive | HEK293 Tl flux inactive | CHO-K1 Tl ctr inactive | KCNQ1 pot spec inactive | KCNQ2 pot conf inactive | Kir21 spec inactive
O=C(NCCCCc1ccccc1)c1ccc(Br)cc1	none
COc1ccc(Cn2ccnc2SCC(=O)Nc2ccccc2F)cc1	none (no result: KCNQ2 pot)
CCOc1cc(S(=O)(=O)NCc2ccc3c(c2)OCO3)c(C)cc1C	none (no result: KCNQ2 pot) | Kir21 confirm 65% | HEK293 Tl flux inactive
COc1ccc(N2C(=O)CC(N3CCN(S(=O)(=O)c4c(F)cccc4F)CC3)C2=O)cc1OC (configuration not stated)	none
COc1ccccc1-n1c(SC)nc2c(sc(=S)n2-c2ccccc2)c1=O	none
CCOC(=O)CSc1nc2cc(C(=O)N3CCC(C(N)=O)CC3)ccc2c(=O)n1-c1ccccc1	none (no result: KCNQ2 pot)
COc1cc(CNC(C)c2ccccc2)cc(Cl)c1OCC(=O)Nc1ccccc1 (configuration not stated)	none (no result: KCNQ2 pot) | Kir21 confirm 60% | HEK293 Tl flux inactive
O=C(NCc1ccc2c(c1)CCO2)Nc1cccc(C(F)(F)F)c1	KCNQ2 pot 7.06 | Kir21 confirm inactive | HEK293 Tl flux inactive | CHO-K1 Tl ctr 3.1 | KCNQ1 pot spec 19.5 | KCNQ2 pot conf 25.1 | Kir21 spec inactive | KCNQ2 W236L pot inactive
COc1ccc(NC(=O)CSCC(=O)Nc2ccccc2N2CCCC2)cc1	none
COCCNC(=O)Cn1cc(C(=S)N2CCCCC2)c2ccccc21	none
O=C(C1COc2ccccc2O1)N1CCN(c2ccccc2F)CC1 (configuration not stated)	none (no result: KCNQ2 pot)
CC(C)NC(=O)c1ccc(-n2c(=S)[nH]c3ccccc3c2=O)cc1	none (no result: KCNQ2 pot)
COc1ccc(CNCCC(c2ccc(OC)cc2)c2ccccc2OC)cc1 (configuration not stated)	none (no result: KCNQ2 pot) | Kir21 confirm 38% | HEK293 Tl flux inactive
COc1cc(/C=N/NC(=O)Cc2ccccc2)ccc1Oc1ccc([N+](=O)[O-])cc1[N+](=O)[O-]	none
Cc1ccc(C)c(OCc2cc(C(=O)N3C[C@@H](C)O[C@@H](C)C3)no2)c1	none
CCOC(=O)c1c(-c2ccccc2)oc2ccc(OCC(O)CN(C)C)cc12 (configuration not stated)	KCNQ2 block -5.6 | Kir21 confirm inactive | HEK293 Tl flux inactive
CCOc1ccccc1NC(=O)NC1(C(=O)N2CCN3CCCC3C2)CCCCC1 (configuration not stated)	KCNQ2 pot 21 | Kir21 confirm inactive | HEK293 Tl flux inactive | CHO-K1 Tl ctr inactive | KCNQ1 pot spec inactive | KCNQ2 pot conf inactive | Kir21 spec inactive
O=C(CSc1nc(O)cc(=O)[nH]1)N1CCCc2ccccc21	none
COc1ccc(-c2cc(C(=O)N3CCOCC3)no2)cc1	none

Source: PubChem BioAssay
